High-throughput results from PubChem.
Most compounds without a hit are left out; they make up all but 2.9% or so of the library.
ATXN viability = Viability Counterscreen for Primary qHTS for Inhibitors of ATXN expression; Potency, µM (highest dose often 56.7 µM), most hits filed as cytotoxic; S2 cells (HEK-293 line with an ATXN2-luciferase reporter) viability, CellTiter-Fluor protease fluorescence, 24 h; 400,000 tested, 0.49% active; note: nearly all actives have a fitted effect of over 40% in size
ATXN2 expr inh = Primary qHTS for Inhibitors of ATXN expression. HEK-293 ATXN2-luciferase reporter, luminescence, 24 h. Potency, µM (series often up to 57 µM), for the others: top-dose activity change, negative = inhibition, actives largely listed as inhibitors. 360,000 tested, 0.72% active; note: % is set by controls: 0 for no effect and ±100 for the full control effect; nearly all actives have a fitted effect of over 55% in size
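qHTS (up to 57 uM final) was run with 24 h compound exposure of reporter cells at 37 °C. Each well was multiplexed: SteadyGlo luminescence measured ATXN2-luciferase expression after a fluorogenic Gly-Phe-AFC viability readout (25 uM final).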
Nrf2 block = Nrf2 qHTS screen for inhibitors. A549 ARE-Fluc reporter, luciferase luminescence, 18-24 h. Potency, µM (top dose mostly 46 µM), for the others: top-dose activity change, negative = inhibition, most hits filed as inhibitors. 360,000 tested, 2.1% active. AID 504444, 2011; note: % is set by controls: 0 for no effect and ±100 for the full control effect; nearly all actives have a fitted effect of over 60% in size
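Concentration-response testing used A549 ARE_Fluc cells at 5000 cells/well. Following an 18-24 h compound incubation, viability was read by fluorescence (Ex 405/Em 525) and luciferase output by luminescence.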
A549 tox = Nrf2 qHTS screen for inhibitors: counterscreen for cytotoxicity. A549 ARE-Fluc cells, CellTiter-Fluor viability, 18-24 h. 390,000 tested, 0.16% active. Potency, µM (top dose mostly 46 µM), without a hit: at the top dose activity change, negative = cytotoxicity, usual class: inhibitors; note: % is set by controls: 0 for no effect and ±100 for the full control effect
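A549 ARE_Fluc cells in 5% FBS OPTI-MEM were exposed to compounds in concentration-response for 18-24 h at 37 deg C. Viability was read by CellTiter-Fluor fluorescence (Ex 405/Em 525) after 30 min, before the luciferase read.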
Nrf2 activator = qHTS of Nrf2 Activators; AREc32 ARE-luciferase reporter (MCF7-derived line), luminescence, 24 h; Potency, µM (highest dose often 46.1 µM), for the others: top-dose activation, actives largely listed as activators; 410,000 tested, 0.31% active; AID 624171, 2012; note: % of control where 0% means no effect; nearly all actives have a fitted effect of over 65% in size
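Cells of the AREc32 ARE-luciferase line are plated in OPTI-MEM containing 5% FBS and left overnight at 37 deg C. Compounds are pinned in, incubation continues 24 hr, and firefly luciferase signal is then measured.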
Starred values were filed as active, the others as inactive; i = inactive; ? = inconclusive; · = no result shown; ! = repeats disagree; [ ] = remark or other dose. Calls come from the whole dose curve; as a rule, active = well fitted curve in the direction sought with a large enough effect; inconclusive = small, poorly fitted or top-dose-only effect, or another doubt; inactive = no such curve, though single readings can be large; an effect the other way counts as inactive or inconclusive. Potency is the fitted concentration of half-maximal effect.

SMILES	ATXN viability	ATXN2 expr inh	Nrf2 block	A549 tox	Nrf2 activator
COc1ccc(N(C(=O)CCl)C(C(=O)NCCc2ccccc2)c2cccs2)cc1 (stereo unspecified)	13µM*	28µM*	-26%	-22%	?
CCc1noc(C)c1C(=O)Nc1nc(-c2ccc(OC)cc2OC)cs1	?	3%	8.2µM*	-3%	0%
Cc1ccc2ccc3c(c2n1)NS(=O)(=O)c1ccc(C(F)(F)F)cc1-3	·	·	8.2µM*	7.3µM*	·
CCOc1ccc(NC(=O)C2CCN(S(=O)(=O)c3ccc4c(c3)NC(=O)C(C)S4)CC2)cc1 (stereo unspecified)	i	-10%	15µM*	-14%	2%
CNc1sc(C(=O)c2ccccc2F)c(N)c1-c1nc2ccccc2s1	·	·	?	-15%	10µM*
Cc1sc(NC(=O)CSc2nc(N)cc(N)n2)c(C#N)c1C	i	-12%	21µM*	-7%	2%
CC1=C(C)/C(=N\OS(=O)(=O)c2ccc(C)cc2)C=CC1=O	8.9µM*	?	3%	-11%	?
C[C@H](O)[C@@H]1CN2CCc3c([nH]c4ccc(-c5ccc6c(c5)OCO6)cc34)[C@@H]2C[C@@H]1N(C)C(=O)Nc1cc(Cl)cc(Cl)c1	16µM*	20µM*	·	·	-5%
CCOc1ccc(NC(=NCc2ccc3c(c2)OCO3)SC2CC(=O)N(c3ccccc3)C2=O)cc1 (stereo unspecified)	?	-35%	-14%	-9%	-1%
O=C(C=P(c1ccccc1)(c1ccccc1)c1ccccc1)c1ccccc1-c1ccccc1C(=O)C=P(c1ccccc1)(c1ccccc1)c1ccccc1	·	?	2.1µM*	4.6µM*	0%
O=C1C(=O)c2c(ccc3ccccc23)-c2ccccc21	5µM*	3.2µM*	3%	-2%	-2%
CN(C)c1cccc(S(=O)(=O)N2CCCN(S(=O)(=O)c3ccc4c(c3)OCCO4)CC2)c1	·	·	-12%	1%	·
Cc1ccc(N/C=C/C(=O)c2ccccc2)cc1Br	i	·	?	-12%	11µM*
Cc1oc2ncnc(N3CCCCC3)c2c1C(=O)N1CCN(c2cccc(C(F)(F)F)c2)CC1	?	?	-27%	-19%	0%
COc1cccc(-c2cc(C(=O)NCc3ccco3)no2)c1	i	56%	·	-5%	1%
CC1CCCN(S(=O)(=O)c2ccc(S(=O)(=O)NC(C)c3cccs3)cc2)C1 (stereo unspecified)	i	-7%	23µM*	?	2%
Cc1nc2sccn2c1-c1csc(NCc2ccccc2)n1	i	6%	8.2µM*	-14%	7%
COc1ccc(C(=O)CC(Nc2ccc([N+](=O)[O-])cc2)c2ccc(Cl)cc2)cc1 (stereo unspecified)	i	-32%	6.5µM*	?	1%
O=C1C(Cl)=C(NCCCO)C(=O)c2ccccc21	i	-37%	·	-20%	0%
Cc1c(/C=N\NC(=O)C2COc3ccccc3O2)c2ccccc2n1C (stereo unspecified)	?	14%	?	-12%	0%[9.22 µM]
O=C1Cc2cc(S(=O)(=O)N3CCN(c4ccc(Cl)cc4)CC3)ccc2N1	·	·	-8%[92.2 µM]	15%[92.2 µM]	·
O=C(N/N=C/c1cc(Cl)ccc1O)c1ccccc1Br	i	3.2µM*	-5%	0%	-1%
C=C[C@]1(C)C[C@@H](OC(=O)CO)[C@]2(C)[C@H](C)CC[C@]3(CCC(=O)[C@H]32)[C@@H](C)[C@@H]1O	i	·	·	·	·
O=S(=O)(Nc1ccc2c(c1)nc1n2CCN(Cc2ccccc2)C1)c1ccc(Cl)cc1	·	·	13µM*	?	-1%
C=Cc1ccc(Cn2c(C(=O)O)c(CNCc3cccs3)c3ccc(C)cc32)cc1	·	?	-27%	15µM*	0%
SMILES	ATXN viability	ATXN2 expr inh	Nrf2 block	A549 tox	Nrf2 activator
O=P(O)(O)C(O)(Cc1cnc2ccccn12)P(=O)(O)O	i	·	·	·	·
C=C1C(=O)[C@@]23[C@H](O)C[C@@H]4C(C)(C)CC[C@H](O)[C@@]4(C)[C@@H]2CC[C@@H]1[C@H]3O	7.9µM*	?	18µM*	?	-3%
CN1CC[C@@H](c2c(O)cc(O)c3c(=O)cc(-c4ccccc4Cl)oc23)[C@@H](O)C1	·	0.15µM*	·	·	·
O=C1C(=O)c2ccccc2C([O-])=C1[n+]1ccccc1	i	-13%	?	-8%	3%
COc1ccccc1NS(=O)(=O)c1ccc2oc(SC)nc2c1	i	-20%	21µM*	1%	4%
Cc1ccc(C)c(N2CCN(CCCNC(=O)c3nnc(Cc4ccc(F)cc4Cl)o3)CC2)c1	·	·	?	-14%	0%
Oc1c(C(Nc2ccccn2)c2cccnc2)cc(Cl)c2cccnc12 (stereo unspecified)	i	22µM*	?	-5%	2%
CC(=O)c1ccc(N2CCN(C(=O)Nc3ccc(C(C)C)cc3)CC2)cc1	i	-22%	7.3µM*	?	2%
O=C(NCCC1CCCCN1S(=O)(=O)c1ccc(Cl)cc1)C(=O)NCc1ccncc1 (stereo unspecified)	i	-22%	21µM*	2%	0%
CC(=O)N1CCc2c(sc3c2c(=O)n(CCc2ccccc2)c(=O)n3Cc2ccccc2C)C1	?	?	18µM*	-29%	0%
Cn1cc(CN(C(=O)Nc2ccccc2)C2CCCCC2)c2ccccc21	?	?	-26%	-23%	-1%
S=C(NCCCc1cnc[nH]1)NCCCN(Cc1ccc(Cl)cc1)c1ccc(Br)cn1	28µM*	?	7%	-5%	-3%
CC1(S(=O)(=O)O)CC(=O)c2ccccc2C1=O (stereo unspecified)	·	25µM*	?	-1%	-4%
O=[N+]([O-])c1ccc(Sc2cc[n+]([O-])c3ccccc23)c([N+](=O)[O-])c1	?	9%	16µM*	?	?
Cc1cc(C)cc(Cn2ncc3c4sc(C)cc4n(C)c3c2=O)c1	·	·	4%	-11%	·
Cc1nc(CN2CCN(C(=O)CC3(c4ccccc4Cl)CC(=O)N(C)C3=O)CC2)cs1 (stereo unspecified)	i	·	·	·	·
COc1ccc(C(=O)N(Cc2ccccc2)Cc2ccco2)c(O)c1	·	·	28%	2%	·
CCOc1ccc(NCc2ccccc2OCc2cccc(F)c2)cc1	i	4%	-83%	-29%	3%
Cc1ccc(S(=O)(=O)N2CCc3cc(C(=O)N(C)Cc4ccccc4)ccc32)cc1	7.1µM*	-39%	?	0%	4%
